Source: PubChem (National Center for Advancing Translational Sciences (NCATS))
Pf growth 96h = P. falciparum growth inhibition at 96 hours; 320,000 compounds, 6.9% hits; Potency, µM (titrated, usually from 28.7 µM), usual class: inhibitors; P. falciparum luciferase reporter growth, 96 h
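Two-generation exposure (96 h) targets delayed-death phenotype. Reporter parasites carrying integrated firefly luciferase, in red cells at 2% hematocrit and 0.05% parasitemia final, kept at 37 C, 5% CO2; luminescence loss indicates inhibition.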
Shiga inhibitor = Shiga toxin inhibition | Vero cells, Shiga toxin protein synthesis inhibition reporter | inhibition, % at 38.7 µM | 290,000 compounds, 9.2% hits | AID 2315; in the data active means inhibition mostly above about 28%, no sharp cut-off; inactive means mostly below about 43%
Cycloheximide cs = counter-screen hit for Shiga toxin inhibitors, cycloheximide. 300,000 compounds, 12% hits. max response, %. cell reporter, cycloheximide protein synthesis inhibition counterscreen. AID 2314; in the data active means max response mostly above about 13%, no sharp cut-off; inactive means mostly below about 14%; further: read at 38.3 µM for the half of the compounds with a filed dose
Pf growth 48h = inhibits P. falciparum growth in the first generation, 48 h; Potency, µM (series often up to 28.7 µM), actives largely listed as inhibitors; P. falciparum luciferase growth in erythrocytes, 48 h; 310,000 compounds, 5.9% hits; AID 504832
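Cell-based growth assay: transgenic P. falciparum expressing firefly luciferase, cultured in red cells within RPMI 1640 containing 0.5% w/v Albumax, 24 mM bicarbonate and gentamycin. A drop in luciferase activity indicates inhibition.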
HCMV inh = inhibitors of human cytomegalovirus; 410,000 compounds, 4.5% hits; activity change, negative = inhibition, % at 57.5 µM; HFF cells, HCMV-luciferase reporter, 72 h; active compounds read low; in the data active means activity change below about -60%; inconclusive means no clear call, values can overlap the other calls; inactive means above about -39%
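Two-dose cell screen: HFF monolayers treated with compounds and infected with luciferase-expressing HCMV at 1 PFU/cell, 72 h at 37C, then lysed for luciferase measurement.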
Hits are given with their value; n = inactive; u = inconclusive; x = no result given; ! = not confirmed by another sample. The list is not random: actives were taken first. Their share in the collection is about 20%. Unless noted, the call rests on the fitted dose curve; in most records, active means well fitted inhibition curve with a large enough effect; inconclusive means small, poorly fitted or top-dose-only effect, or another doubt; inactive means no such curve, though single readings can be large or run the other way.

SMILES	Pf growth 96h	Shiga inhibitor	Cycloheximide cs	Pf growth 48h	HCMV inh
COc1ccc(CCN2C(=O)c3oc4ccc(F)cc4c(=O)c3C2c2ccc(C(C)(C)C)cc2)cc1 (centres undefined)	x	x	x	x	n
CCOC(=O)C1(Cc2cccc(Cl)c2)CCCN(C(=O)c2ccc(C)nc2)C1 (centres undefined)	14.7µM	n	n	n	u
Cc1cc2nc(NC(=O)C3(C)CCN(C)C3)[nH]c2cc1C (centres undefined)	x	x	x	x	n
N#Cc1ccccc1NC(=O)CSc1ncn[nH]1	x	x	x	x	n
CCOc1ccc(NC(=O)CN2C(=O)C(C)SC(C)C2=O)cc1 (centres undefined)	n	n	25	n	-65
CCN(CC)CCSc1nc2ccccc2n1Cc1ccccc1	n	n	n	u	n
CC(C)(C)c1ccc(OCCCC(=O)Nc2ccc(S(N)(=O)=O)cc2)cc1	n	n	n	n	u
COc1ccc(/C=C(\C#N)C(=O)N2CCOCC2)cc1Br	n	n	n	u	n
c1csc(-c2noc(CN3CCN4CCCC4C3)n2)c1 (centres undefined)	u	47	21	n	n
COc1ccc(CCNc2nc3ccc(Cl)cc3n3cnnc23)cc1OC	x	x	x	x	n
COc1cccc(N2CCN(C(=O)Cn3ncc4c3-c3ccccc3OC4)CC2)c1	x	x	x	x	n
COc1ccc(S(=O)(=O)N2CCCC(C(=O)NC3CC3)C2)cc1Cl (centres undefined)	u	n	n	u	n
O=C(CSc1nc2[nH]ncc2c(=O)n1-c1ccccc1Br)NCc1ccco1	n	n	n	12µM	n
CCOc1ccc(NS(=O)(=O)c2cc(OC)ccc2OC)cc1	x	n	n	n	n
O=C(CSc1nc2ccccc2o1)Nc1ccc(N2CCOCC2)c(Cl)c1	x	81	53	n	n
c1ccc2c(c1)ncn2CCCOc1ccc2c(c1)CCC2	13.1µM	97.6	19.4	x	n
COc1ccc(/C=C2\C(=O)NC(=S)N2C(=O)c2ccc(C)cc2)cc1	7.38µM	59.3	34.8	n	n
COc1ccc(C(=O)/C=C/c2ccc(OC(=O)c3cc(OC)c(OC)c(OC)c3)cc2)cc1	4.7µM	n	n	2.9µM	n
CC(NC(=O)c1cccc(Br)c1)c1ccccc1 (centres undefined)	n	n	n	n	-70
O=C(COc1ccccc1[N+](=O)[O-])NCC1COc2ccccc2O1 (centres undefined)	x	x	x	x	n
CCOC(=O)N1CCc2c(sc3c2c(=O)n(-c2ccc(Cl)cc2)c(=O)n3CC(C)C)C1	x	x	x	x	-65
COc1ccc(OCC(=O)NNC(=O)C(=O)Nc2ccc(C)cc2)cc1	n	n	23.5	n	n
O=C(COC(=O)c1ccc2c(c1)OCCO2)NCCc1ccc(F)cc1	x	x	x	x	n
CCOc1ccc(CNC(=O)C(=O)c2cn(CC(=O)N3CCOCC3)c3ccccc23)cc1OC	n	n	10	n	n
O=C(COC(=O)c1c(F)cccc1F)Nc1ccc2c(c1)OCO2	n	x	x	n	n
SMILES	Pf growth 96h	Shiga inhibitor	Cycloheximide cs	Pf growth 48h	HCMV inh
O=C(Nc1cccc(O)c1)c1ccc(Br)cc1	n	69.4	45.1	n	n
CCCCN(C)C(=O)C1CCC(CNS(=O)(=O)c2ccc3c(c2)CC(C)N3C(C)=O)CC1 (centres undefined)	u	n	n	u	n
CNC(=O)Cn1nc(-c2ccc(C)c(S(=O)(=O)N(C)C)c2)c2ccccc2c1=O	9.28µM	n	n	n	n
O=C(N/N=C/c1cc(Br)c(O)c(Br)c1O)c1ccc2c(c1)OCCO2	n	73	29	u	-82
O=c1[nH]c(/C=C2\C=Nc3ccccc32)c(O)n1Cc1ccccc1F	n	n	n	u	n
CC1CCCCC12NC(=O)N(CC(=O)OCC(=O)NC(=O)c1ccccc1)C2=O (centres undefined)	n	x	x	n	n
OC(COc1ccc2ccccc2c1)CN1CCCC1 (centres undefined)	n	n	18.2	n	n
CC1Cc2cc(S(=O)(=O)NCCc3ccc(Cl)cc3)ccc2N1C(=O)C1CCC1 (centres undefined)	x	x	x	x	n
CCOc1ccccc1C1C(C(=O)N2CCCCC2)=C(C)Nc2nc3ccccc3n21 (centres undefined)	x	x	x	x	n
Cc1ccc(NC(=O)CCc2c(C)nn(-c3ccc(N4CCOCC4)nn3)c2C)cc1F	u	69	41	n	n
COc1ccc(Nc2cc3[nH]c(-c4cccc(C(F)(F)F)c4)cc3cn2)cc1	x	x	x	x	n
